Measurements published in PubChem BioAssay (NCATS).
Active and inactive are the calls of the source. The call rests on the fitted dose curve; in most records, active means well fitted inhibition curve with a large enough effect; inconclusive means small, poorly fitted or top-dose-only effect; inactive means flat fitted curve, though single readings scatter.

Each molecule was assayed against DNA dC->dU-editing enzyme APOBEC-3G (Homo sapiens) (UniProt Q9HC16) (assay: qHTS for inhibitors of Vif-A3G interactions: Validation (AID 588379)). Settings: Vif-A3G protein interaction assay; series mostly up to 46.1 µM.
How it was run: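 HeLa cells stably expressing Vif and A3G-eYFP, 700 cells/well, incubated overnight at 37 deg C, then exposed to compound overnight at 37 deg C. Inhibition of Vif-mediated degradation read as increased yellow fluorescence (Ex 488/Em 500-530) by laser-scanning cytometry.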

Chain of DNA dC->dU-editing enzyme APOBEC-3G (Homo sapiens) (Q9HC16 whole entry, looked up): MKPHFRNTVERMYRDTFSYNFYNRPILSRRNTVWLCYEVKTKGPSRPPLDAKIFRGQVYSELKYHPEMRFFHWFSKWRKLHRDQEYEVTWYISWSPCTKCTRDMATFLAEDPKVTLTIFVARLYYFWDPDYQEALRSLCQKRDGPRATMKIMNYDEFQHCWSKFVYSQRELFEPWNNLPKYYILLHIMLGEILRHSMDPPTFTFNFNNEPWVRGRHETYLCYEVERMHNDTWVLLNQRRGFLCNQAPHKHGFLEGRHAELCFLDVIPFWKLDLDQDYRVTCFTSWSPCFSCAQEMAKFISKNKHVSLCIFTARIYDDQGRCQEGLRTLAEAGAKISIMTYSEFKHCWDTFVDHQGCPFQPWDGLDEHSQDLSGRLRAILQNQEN

SMILES | outcome
S=C(NC1CCCCC1)N1CCC(c2cnc[nH]2)CC1 | inactive
Cc1nccc2c1[nH]c1ccccc12 | inactive
CNCCc1c[nH]c2ccc(O)cc12 | inactive
CC(=O)NCCc1c[nH]c2ccccc12 | inactive
CCCCc1ccc(C(=O)O)nc1 | inactive
CC1=NN=C(c2ccc(N)cc2)c2cc3c(cc2C1)OCO3 | inactive
NC(=NCCC[C@H](N)C(=O)O)N[N+](=O)[O-] | inactive
CC[C@@]1(O)C(=O)OCc2c1cc1n(c2=O)Cc2cc3ccccc3nc2-1 | inactive
NCc1cc(=O)[nH]o1 | inactive
NCCc1c[nH]c2ccc(O)cc12 | inactive
c1ccc(CCCN2CCN(CCOC(c3ccccc3)c3ccccc3)CC2)cc1 | inactive
C[C@@H](N)Cc1cnc[nH]1 | inactive
COC(=O)[C@@H](N)CCCN=C(N)N[N+](=O)[O-] | inactive
C#CCOC(=O)C1=CCCN(C)C1 | inactive
CCCN(CCC)[C@@H]1CCc2ccc(O)cc2C1 | inactive
